# Sfp inh: qHTS Assay for Inhibitors of Bacillus subtilis Sfp phosphopantetheinyl transferase (PPTase); Potency, µM, without a hit: largest response in the series, negative = inhibition, usual class: inhibitors; 3.5% of 310,000 active; AID 1490, 2009; Biochemical Sfp PPTase activity, qHTS;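 further: the enzyme is Sfp with the accession as filed and its product quenches rhodamine fluorescence; 0% = enzyme reaction without inhibitor and -100% = no enzyme wells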
#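 Buffer: 50 mM Hepes-Na pH 7.6, 10 mM MgCl2, 0.01% Nonidet P-40, 0.01% BSA. Enzyme 15 nM, pre-exposed to compound 15 min; substrates then added and fluorescence change tracked over 30 min.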
# PLK1 PBD block: qHTS for Inhibitors of PLK1-PDB (polo-like kinase 1 - polo-box domain): Primary Screen | Serine/threonine-protein kinase PLK1 (Homo sapiens), P53350 | Plk1 PBD binding of FITC phosphopeptide, fluorescence polarization | Potency, µM, for the others: max response, negative = inhibition, most hits filed as inhibitors | 2.8% of 360,000 active; further: series mostly up to about 57 µM; on the % scale 0 is the no-effect control and ±100 the full control effect; nearly all actives have a fitted effect of over 65% in size
# G9a block: qHTS Assay for Inhibitors of Histone Lysine Methyltransferase G9a; G9a H3K9 monomethylation, AlphaScreen, 2 h; Potency, µM (top dose mostly 102 µM), for the others: at the highest dose activity, negative = inhibition, actives largely listed as inhibitors; 8.8% of 350,000 active; Histone-lysine N-methyltransferase EHMT2 (Homo sapiens), Q96KQ7; further: on the % scale 0 is the no-effect control and ±100 the full control effect; nearly all actives have a fitted effect of over 75% in size
#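 Readings reflect AlphaScreen signal from monomethyl-H3K9 antibody detection. HMT at 20 nM; substrate b-H3K9 500 nM; cofactor SAM 20 uM; 2 h RT reaction; compounds tested as titrations in qHTS with 15 min preincubation.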
# JMJD2A Tudor: qHTS Assay for Inhibitors of JMJD2A-Tudor Domain; 4.4% of 390,000 active; AlphaScreen JMJD2A-Tudor / H3K4me3 peptide binding; Potency, µM (titrated, usually from 114 µM), without a hit: top-dose activity change, negative = inhibition, most hits filed as inhibitors; further: on the % scale 0 is the no-effect control and ±100 the full control effect; nearly all actives have a fitted effect of over 50% in size
# Target sequence (O75164 whole entry, looked up, the tested form may be a part): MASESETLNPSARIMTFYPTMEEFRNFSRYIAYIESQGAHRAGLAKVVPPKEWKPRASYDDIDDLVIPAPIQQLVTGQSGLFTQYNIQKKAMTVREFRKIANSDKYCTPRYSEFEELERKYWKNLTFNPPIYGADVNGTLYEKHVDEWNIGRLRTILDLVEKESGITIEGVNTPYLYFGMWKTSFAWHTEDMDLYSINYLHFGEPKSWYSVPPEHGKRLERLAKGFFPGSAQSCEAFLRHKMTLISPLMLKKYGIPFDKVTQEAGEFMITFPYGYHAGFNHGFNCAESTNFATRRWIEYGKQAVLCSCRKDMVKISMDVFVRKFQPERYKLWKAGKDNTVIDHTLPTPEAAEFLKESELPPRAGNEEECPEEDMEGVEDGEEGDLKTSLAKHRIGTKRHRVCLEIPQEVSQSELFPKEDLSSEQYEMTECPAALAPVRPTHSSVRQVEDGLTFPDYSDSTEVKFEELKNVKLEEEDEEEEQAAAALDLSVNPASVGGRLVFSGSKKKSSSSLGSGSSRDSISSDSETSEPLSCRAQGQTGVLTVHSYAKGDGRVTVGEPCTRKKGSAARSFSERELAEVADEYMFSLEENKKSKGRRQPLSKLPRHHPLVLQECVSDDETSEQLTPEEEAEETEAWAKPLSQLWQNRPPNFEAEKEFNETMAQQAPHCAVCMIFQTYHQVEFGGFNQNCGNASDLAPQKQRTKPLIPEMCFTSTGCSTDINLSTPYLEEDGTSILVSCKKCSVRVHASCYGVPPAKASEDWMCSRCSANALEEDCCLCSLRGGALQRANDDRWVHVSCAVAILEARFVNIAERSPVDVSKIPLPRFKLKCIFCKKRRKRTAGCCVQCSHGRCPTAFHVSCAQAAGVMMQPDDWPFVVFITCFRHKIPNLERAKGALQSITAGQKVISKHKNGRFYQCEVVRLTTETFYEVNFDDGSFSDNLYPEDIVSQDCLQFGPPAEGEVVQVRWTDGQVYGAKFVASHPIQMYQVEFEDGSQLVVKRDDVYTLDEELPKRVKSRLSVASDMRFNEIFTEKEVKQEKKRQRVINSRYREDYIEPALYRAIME
# BAZ2B inh: qHTS Assay for Inhibitors of BAZ2B | 4.4% of 360,000 active | Bromodomain adjacent to zinc finger domain protein 2B (Homo sapiens), Q9UIF8 | Potency, µM (titrated, usually from 114 µM), without a hit: at the highest dose activity change, negative = inhibition, usual class: inhibitors | AlphaScreen BAZ2B-H3K14Ac peptide displacement; further: on the % scale 0 is the no-effect control and ±100 the full control effect; nearly all actives have a fitted effect of over 60% in size
#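 Protein-peptide AlphaScreen: BAZ2B 50 nM, b-H3K14Ac 50 nM, 1x PBS pH 7.4 + 0.01% Tween-20. Preincubation 30 min RT; cpd 30 min RT (top 110 uM); beads 20 min RT, light-protected.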
# HP1b chromo inh: HTS for Inhibitors of HP1-beta Chromodomain Interactions with Methylated Histone Tails; AlphaScreen HP1-beta / biotin-H3K9me3 peptide binding; Potency, µM (top dose mostly 114 µM), for inactives: at the highest dose activity change, negative = inhibition, usual class: inhibitors; 0.56% of 390,000 active; Chromobox protein homolog 1 (Homo sapiens), P83916; further: nearly all actives have a fitted effect of over 70% in size
#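 Compound inhibition of the preformed complex between 50 nM HP1-beta and 50 nM biotinylated H3K9me3 peptide was read by AlphaScreen. Buffer was PBS pH 7.4 with 0.01% Tween-20. Incubations ran 30 min at room temperature, with 10 ug/mL donor/acceptor beads.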
# Numbers without * were called inactive; u = inconclusive; x = not tested or not shown; [ ] = another dose, or the depositor's remark. Compounds with a hit are over-represented: about 12% of the library has one in this group of screens. The call rests on the fitted dose curve; in most records, active means well fitted curve in the direction sought with a large enough effect; inconclusive means small, poorly fitted or top-dose-only effect, or another doubt; inactive means no such curve, though single readings can be large; an effect the other way counts as inactive or inconclusive. Potency means the concentration at half of the fitted maximal effect.
SMILES,Sfp inh,PLK1 PBD block,G9a block,JMJD2A Tudor,BAZ2B inh,HP1b chromo inh
CCn1c(O)c(C=Nc2ccccc2)oc1=S,u,27µM*,28µM*,-21%,8%,-19%
COc1ccccc1C(=O)Nc1cc(Cl)ccc1O,-10%,2%,56µM*,-10%,-1%,10%
O=C1c2oc3ccccc3c(=O)c2C(c2cccnc2)N1Cc1ccco1 (configuration not stated),-20%,-14%,25µM*,1%,9%,32%
O=C(Oc1ccccc1C(=S)N1CCOCC1)c1ccccc1,-20%,u,45µM*,-5%,-2%,13%
Cc1c(C(=O)Nc2nc(-c3ccc(F)cc3)ns2)oc2ccc(Br)cc12,x,x,3%[59 µM],-26%,1%,15%
O=C(OC(C(=O)NCc1ccco1)C(OC(=O)c1ccccc1)C(=O)NCc1ccco1)c1ccccc1 (configuration not stated),0%,-1%,-21%,-4%,-6%,7%
CCN1/C(=C/c2ccc3cccc(C)c3[n+]2CC)Sc2ccccc21,8.9µM*,12%,50µM*,-28%,50µM*,-5%
O=C(O)C=C(Br)Br,-1%,-15%,x,-28%,6%,29%
CCOC(=O)c1c(NC(=O)CSc2cn(CCNC(=O)c3ccccc3F)c3ccccc23)sc2c1CCC2,x,x,u,-25%,-38%,2%
O=C(Nc1ccc(F)cc1)C(c1ccccc1)N1CCN(CC(=O)N2CCOCC2)CC1 (configuration not stated),x,-12%,10µM*,-6%,6%,25%
CCOc1ccc2nc(NC(=O)c3cc(=O)c4ccc(C)cc4o3)sc2c1,x,x,-28%[59 µM],-2%,-20%,26%
CCn1c(CNc2ccc(C(=O)O)cc2)nc2ccccc21,-24%,1%,1%[59 µM],-5%,-7%,13%
S=c1[nH]cc(-c2ccccc2)n1-c1ccccc1,45µM*,-18%,0.89µM*,28µM*,u,-20%
CCCc1cc(=O)[nH]c(SCC(=O)Nc2ccc(Cl)c(S(=O)(=O)N3CCOCC3)c2)n1,x,-9%,-19%[59 µM],-8%,12%,41%
NS(=O)(=O)c1ccc(NC(=S)N2CCC(Cc3ccccc3)CC2)cc1,22µM*,13µM*,14µM*,u,u,u
COc1ccc(Cl)cc1CN1CCOCC1,6%,7%,-32%,8%,-15%,33%
Oc1ccc(Br)cc1C1C=C(c2ccc3c(c2)OCO3)NC(c2ccc(F)c(Br)c2)N1 (configuration not stated),x,x,x,u,x,23%
CC(=O)c1ccc(N2CCN(C(=O)Cn3cnc(S(=O)(=O)N4CCCCC4)c3)CC2)cc1,26%,27µM*,12%,u,-35%,21%
Cc1cc(Br)cc2c1N(Cc1ccccc1OC(C)C)C(=O)C2=O,x,x,8.9µM*,18µM*,6.3µM*,u
C=CCSC1=C(C#N)C(c2ccccc2OCC)C(C#N)C(=O)N1 (configuration not stated),35µM*,27µM*,45µM*,-31%,-12%,-13%
Cc1ccc(S(=O)(=O)NCCNS(=O)(=O)c2ccc(C)cc2)cc1,6%,2%,-17%,-8%,-18%,14%
COc1ccccc1NC(=O)CCCCCN1C(=O)c2cccc([N+](=O)[O-])c2C1=O,-5%,-15%,x,-31%,-4%,36%
O=C(CSc1nncc2ccccc12)Nc1ccccc1,7%,-8%,u,-1%,0%,15%
COc1ccc(NC(=O)c2sc3nc4c(cc3c2N)CN(Cc2ccccc2)CC4)c(OC)c1,x,x,4%[59 µM],-12%,-17%,21%
Cc1ccc(N2CC(NC(=O)c3ccccc3C(F)(F)F)CC2=O)cc1C (configuration not stated),x,x,-1%[59 µM],-4%,1%,43%
SMILES,Sfp inh,PLK1 PBD block,G9a block,JMJD2A Tudor,BAZ2B inh,HP1b chromo inh
COc1cccc(CNCC(=O)N2C(C)CCCC2C)c1 (configuration not stated),-11%,-5%,13µM*,3.5µM*,50µM*,u
Cn1c(=O)[nH]c(=O)c2c1nc(Br)n2C/C=N/Nc1ccccc1,56µM*,-2%,u,-31%,u,37%
O=C(COC(=O)c1ccc[nH]c1=O)Nc1ccc(S(=O)(=O)N2CCCC2)cc1,4%,-3%,7%[12.7 µM],u,-23%,5%
Cc1cc(C)c(C)c(S(=O)(=O)N2CCCN(C)CC2)c1C,5%,-4%,u,-13%,0%,2%
COc1cccc(OC)c1C(=O)NC(=S)Nc1ccc2c(c1)C(=O)N(C)C2=O,-7%,-5%,u,-26%,-28%,23%
COc1cc(CN(C(=O)COc2ccc(C)c(C)c2)c2ccccn2)cc(OC)c1OC,x,x,10%[59 µM],-16%,-17%,7%
O=C(CN1CCN(c2cnn(-c3ccccc3)c(=O)c2Cl)CC1)NC1CCS(=O)(=O)C1 (configuration not stated),x,0%,45µM*,-11%,1%,19%
C/C(=N\NC(=O)CC#N)c1cc2ccccc2oc1=O,u,-2%,23%[59 µM],0%,-6%,34%
COc1ccc(S(=O)(=O)Nc2nnc(Cc3ccc(OC)c(OC)c3)s2)cc1,50µM*,27µM*,-49%,-21%,0%,-3%
CCOC(=O)C1CCCN(C(=O)c2sc3nc(-c4ccc(OC)cc4)cn3c2C)C1 (configuration not stated),-4%,-2%,40µM*,-28%,u,25%
C=CCOc1cccc(C2C(C(=O)c3ccc(C)o3)=C(O)C(=O)N2CCN(C)C)c1 (configuration not stated),6%,-12%,45µM*,u,-26%,55%
N#Cc1nc(COc2ccc(Cl)cc2Cl)oc1N1CCOCC1,-17%,-2%,u,u,45µM*,-39%
CN(C)CCCN(C(=O)c1ccc(Br)s1)c1nc2cc3c(cc2s1)OCCO3,x,-2%,u,-36%,0%,0%
O=C(CSc1nnc(CNC(=O)c2ccco2)o1)c1ccccc1,71µM*,-2%,-49%,-6%,-1%,38%
O=C(CN1CCN(c2ccc(O)cc2)CC1)N(C1CC1)C1CCS(=O)(=O)C1 (configuration not stated),x,-7%,9%[2.33 µM],79µM*,6%,u
CCCCOC(=O)c1ccc(NC(=O)Cc2coc3ccc(C(C)C)cc23)cc1,x,x,2%[59 µM],7%,-14%,56%
O=C(CNC1CCCC1)Nc1cc(Cl)ccc1[N+](=O)[O-],56µM*,0%,45µM*,1µM*,56µM*,40µM*
CCOc1ccccc1NC(=O)c1ccc2c(c1)CCCN2S(C)(=O)=O,x,x,-21%[59 µM],-17%,1%,38%
O=C(COC(=O)c1cc[n+]([O-])cc1)Nc1cc([N+](=O)[O-])ccc1Cl,x,-16%,-3%,-19%,10%,10%
O=C(CCCCCn1c(SCc2ccncc2)nc2ccccc2c1=O)NCc1ccco1,-22%,-27%,u,25µM*,50µM*,1%
Cc1cccc(OCCn2c(SCC(=O)O)nc3ccccc32)c1,x,x,u,-8%,-1%,39%
